For experiment [1], the target named is GTPase HRas (Homo sapiens) (UniProt P01112). The experiment can be described thus: Ras wt fluorescent GTP loading blockade – biochemical, wildtype, multiplex bead flow cytometry, dose response (AID 1335). Particulars: bead-based flow cytometry, Bodipy-GTP binding to GST-Ras; at 100 µM (top of the series). On the technique in general: In flow cytometry, cells or beads pass a laser one at a time.

Experiment [2] in a line: rapamycin-like changes in RPL19A-GFP expression – cell-based, S. cerevisiae, multiplex flow cytometry, primary screen (AID 1862; in the data active = percent of DMSO control GFP below about 86%;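 note: lower values mimic rapamycin by blocking the RPL19A rise seen in DMSO cells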). As to conditions: S. cerevisiae RPL19A-GFP strain, flow cytometry fluorescence, 3 h; at 10 µM; stronger effect = lower value.
The nature of experiment [3]: TOR pathway GLN3 branch reporter MEP2-GFP changes – S. cerevisiae, multiplex flow cytometry, primary screen (AID 1867;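 active = GFP response, as percent of the DMSO control, above the screen-wide mean plus 3 SD, about 139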;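 note: median GFP channel fluorescence of barcode-gated MEP2-GFP cells measured by flow cytometry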). As to conditions: S. cerevisiae MEP2-GFP strain, 3 h, at 10 µM, stronger effect = higher value.
Experiment [4] in a line: TOR pathway RTG branch CIT2 reporter changes – S. cerevisiae, GFP fusion, multiplex flow cytometry, primary screen (AID 1870;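 active = percent response above a set limit, the screen-wide mean plus 3 SD, cut at about 130% in these data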;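 note: barcoded CIT2-GFP strain pooled with four other GFP strains with rapamycin as positive control; median GFP fluorescence per well over plate mean of DMSO wells so 100% = DMSO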). Particulars: S. cerevisiae CIT2-GFP expression, 3 h, at 10 µM, stronger effect = higher value.
Experiment [5] can be described thus: TOR pathway LAP4-GFP level changes – S. cerevisiae, multiplex flow cytometry, primary screen (AID 1873;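 active = GFP signal, as percent of the solvent control, above the screen mean plus 3 SD, about 149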). Particulars: S. cerevisiae LAP4-GFP expression, 3 h, at 10 µM, stronger effect = higher value.
A short description of experiment [6]: yeast AGP1-GFP level changes, GLN3 branch – cell-based, multiplex flow cytometry, S. cerevisiae, primary screen (AID 1887;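 active = GFP signal above the screen-wide mean plus 3 SD, that is over about 124.5% of the solvent control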;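 note: AGP1-GFP fusion strain of S. cerevisiae within a five-strain barcoded multiplex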). Particulars: 3 h, at 10 µM, stronger effect = higher value.
The nature of experiment [7]: reduced mouse 2C T cell binding to pMHC/ICAM-1 vesicles – MLPCN validation set, flow cytometry, LFA-1/ICAM-1 modulator project, pilot screen (AID 2523;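 active = response below a set limit, under 55% cells CD8-positive and vesicle-bound, and CD8 cells' 90th-percentile brightness under 279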;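 for vesicle binding response: mean PE anti-B7-1 fluorescence of CD8+ cells relative to row control; 100% = QL9-loaded vesicles with DMSO vehicle in the same plate row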). Particulars: 2C mouse CD8+ T cells, at 7 µM, stronger effect = lower value; double positive events: measured here: CD8+/vesicle+ event percentage.
Experiment [8] concerns the target Integrin beta-1 (Homo sapiens) + Integrin alpha-4 (Homo sapiens) (UniProt P13612+P05556). The experiment can be described thus: alpha4beta1 integrin LIBS antibody binding reduction – U937 cells, HUTS-21 mAb, flow cytometry, validation set, VLA-4 allosteric modulator project, pilot screen (AID 2674;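 active = inhibition above 50%, about 3 SD of the validation set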;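 note: antibody binding induced by the VLA-4 ligand LDV present at three times its Kd; 0% = LDV ligand with antibody and no compound and 100% = antibody without LDV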). As to conditions: HUTS-21 LIBS mAb binding, at 6.7 µM, stronger effect = higher value.

Experiment [9] can be described thus: calorie-restriction mimetic ROS inhibitors, yeast – validation compound set, pilot screen (AID 2706;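 active = superoxide response below 65% of plate, a cut near 3 SD across the whole screen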;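 note: yeast exposed to compound for one week at 30 degrees C before staining; 100% = mean of all compound wells on the same plate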). Particulars: S. cerevisiae aging, superoxide DHE fluorescence; at 10 µM; stronger effect = lower value.
In experiment [10] the target is Beta-adrenergic receptor kinase 1 (Homo sapiens) (UniProt P25098). As to the kind of experiment: GRK2 binders displacing RNA aptamer, biochemical, validation, human GRK2, bead flow cytometry (AID 488806;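 active = aptamer binding inhibition above 30%, about 3 SD of noise from non-fluorescent compounds; inactive = inhibition at or below 30%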). As to conditions: bead-bound GRK2, FAM-aptamer displacement, at 10 µM, stronger effect = higher value.
Experiment [11] addresses Beta-2 adrenergic receptor (Homo sapiens) (UniProt P07550). As to the kind of experiment: agonist-induced loss of surface beta2AR – cell-based, FAP fluorogen, flow cytometry, validation set, pilot screen (AID 504459;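 active = percent response above 42, roughly 3 SD of non-fluorescent test compounds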;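 note: agonist-driven loss of surface beta2AR via internalization measured by FAP dye flow cytometry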). As to conditions: Am2.2-beta2AR cells, at 10 µM, stronger effect = higher value.
In experiment [12] the target is AP-2 complex subunit beta (Homo sapiens) (UniProt P63010). The experiment can be described thus: beta-arrestin/AP2 interaction blockers – biochemical, validation set, GST-AP2 beads, flow cytometry, pilot screen (AID 504541;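 active = inhibition above 54%, about 3 SD of non-fluorescent compounds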;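 note: AP2 carries R879A mutation and is captured from E. coli lysate; bead-bound FITC arrestin peptide fluorescence measuring arrestin peptide binding to AP2; 0% = DMSO wells and 100% = excess unlabeled arrestin peptide control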). Particulars: FITC arrestin peptide, at 10 µM, stronger effect = higher value.
Experiment [13] is described as follows: cytosolic pH regulators acting via V-ATPase – S. cerevisiae, pHLuorin, HTS validation (AID 504600; in the data active = response above about 15%;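 note: plate controls were DMSO for no effect and reference compound for full effect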). Particulars: V-ATPase proton transport, at 10 µM, stronger effect = higher value.
The subject of experiment [14] is anti-desmoglein-3 scFv antibody binding to human DSG3. As to the kind of experiment: blockers of pathogenic pemphigus antibody–desmoglein-3 binding – biochemical, validation compound set, bead-based, flow cytometry, pilot screen (AID 588368;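 active = binding below the plate cutoff, the plate median minus 3 SD, with a reading above zero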;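 note: signal is the median channel fluorescence of bead-bound GFP antibody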). Particulars: Protein G beads, DSG3-Fc, scFv-GFP binding, at 10 µM, stronger effect = lower value.
Experiment [15] relates to Botulinum neurotoxin type F light chain protease (Clostridium botulinum). As to the kind of experiment: Clostridium botulinum type F light chain protease inhibitors, microsphere substrate cleavage, validation (AID 588459; call rule not given here). As to conditions: multiplex microsphere protease substrate cleavage assay, flow cytometry; at 10 µM; stronger effect = higher value.
Experiment [16] has as its target Botulinum neurotoxin type A (Clostridium botulinum) (UniProt P0DPI0). As to the kind of experiment: BoNT/A light chain protease inhibitors, biochemical, multiplex microsphere flow cytometry, validation set (AID 588460; call rule not given here). Particulars: at 10 µM, stronger effect = higher value.
Experiment [17] concerns the target Lethal factor (Bacillus anthracis) (UniProt P15917). The experiment can be described thus: Bacillus anthracis lethal factor inhibition, microsphere flow cytometry protease assay, validation at 10 µM (AID 588461; call rule not given here). Particulars: multiplex microsphere protease cleavage assay, stronger effect = higher value.
A short description of experiment [18]: Nile Red efflux blockade in pump-expressing yeast – validation compound set, multiplex, phenotypic, pilot screen (AID 588506;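 active = efflux inhibition above 0.42, the validation set average plus 4 SD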;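 note: Nile Red retained in cells so higher fluorescence means more efflux inhibition; 0 = negative control wells and 1 = enniatin B 25 µM full block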). As to conditions: S. cerevisiae pump-expressing triplex, Nile Red efflux flow cytometry; at 10 µM; stronger effect = higher value.
Experiment [19] concerns the target ATP-binding cassette sub-family B member 6 (Homo sapiens) (UniProt Q9NP58). The experiment can be described thus: blockers of ABCB6-driven porphyrin uptake – K562-ABCB6 cells, flow cytometry, validation set, pilot screen (AID 588550;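 active = inhibition above the screen-wide mean plus 3 SD, about 51%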;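 note: 0% = DMSO wells and 100% = benzethonium chloride 70 µM positive control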). As to conditions: K562-ABCB6 porphyrin accumulation, 1 h, at 10 µM, stronger effect = higher value.
A short description of experiment [20]: AML differentiation inducers, ER-HoxA9 marrow cells – cell-based, GFP/MAC1 double positive, flow cytometry, validation set, primary screen (AID 588685;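 active = differentiation response of at least 50%, scaled between solvent and reference control, from cells with both markers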;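 note: compound exposure lasts four days before antibody staining and flow analysis; 0% = DMSO wells and 100% = 5 µM fulvestrant positive control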). As to conditions: stronger effect = higher value.

Values joined by “and” are separate entries in the source; they are usually repeats but may differ in a detail not shown here. Equal entries are not always repeated. Results filed as inconclusive are left out. Active and inactive are the calls of the source.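 Rule for the calls, unless noted: active = fitted half-maximal concentration within 10 nM to 100 µM, steepness 0.5 to 2, significant signal drop, low assay interference; inactive = the rest.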

With `CC(Oc1ccc(-c2ccccc2)cc1)C(=O)O` (configuration not stated), the GTP binding, percent of control in experiment [1] came out at 172%.

In experiment [1], `Cc1cc(C)cc(N2C(=O)NC(=O)/C(=C\C=C\c3ccco3)C2=O)c1` gave a GTP binding, percent of control of 83.8%.

As for `O=C(O)c1cn(Cc2ccccc2F)c2ccccc12`, in experiment [1], the GTP binding, percent of control was determined as 106%.

Regarding `O=C(O)c1cn(Cc2ccccc2Cl)c2ccccc12`, the GTP binding, percent of control in experiment [1] is 82.2%.

In turn, `Cc1ccc(C)c(OCCCn2cc(C(=O)O)c3ccccc32)c1` gave a GTP binding, percent of control in [1] of 88.6%.

`O=C(O)c1cn(Cc2ccc(F)cc2)c2ccccc12` displayed a GTP binding, percent of control in experiment [1] of 112%.

`Cc1nn(Cc2ccccc2)c(Cl)c1C(=O)O`: the GTP binding, percent of control in experiment [1] was found to be 86.7%.

With `CC[C@@H]1C(=O)OC[C@@H]1Cc1cncn1C`, in [2], the percent of DMSO control GFP was 89.8% (inactive). Further, the figures for the GFP response vs DMSO in experiment [3] and in [5] were 144% (active) and 88% (inactive), respectively. Further, the percent response of DMSO control in experiment [4] was 112% (inactive). In [6], the GFP response, % of DMSO was 86.3% (inactive). Further, the double positive events in [7] was 65.5% and 68.4%. Moreover, the vesicle binding response in experiment [7] was 171% (inactive) and 339% (inactive). Besides, the inhibition (as a rule, the change of the read-out against control, counted positive when it falls) is 13.2% (inactive) and 5.49% (inactive) in experiment [8]; 14.2% (inactive) and -5.27% (inactive) in [12]; -1.2% (inactive) and -3.1% (inactive) in experiment [15]; -0.7% (inactive) and 0.7% (inactive) in experiment [16]; -1.2% (inactive) and 7% (inactive) in experiment [17]; 3% (inactive) and 12% (inactive) in experiment [19]. The superoxide response (% of plate) in experiment [9] was 82.6% (inactive) and 106% (inactive). For the same molecule, the aptamer binding inhibition in [10] was 7% (inactive) and 4% (inactive). Moreover, the response in experiment [11] is 1.92% (inactive) and 3.7% (inactive); in experiment [13] it was -2.39% (inactive) and 0.38% (inactive). The binding (% of control) in experiment [14] was 104% (inactive) and 95.6% (inactive). For the same molecule, in [18], the efflux inhibition (fraction of control) is 0.16 (inactive) and 0.05 (inactive). For the same molecule, in experiment [20], the differentiation response was 14.7% (inactive) and 20.5% (inactive).

As to `CC1(C)CC(n2[nH]c(=O)c3c2NC(=O)CSC3c2ccccc2)CCO1` (configuration not stated), in experiment [1], the GTP binding, percent of control turned out to be 86.2%.

Molecule `Cc1nc2c(=O)n(C)c(=O)nc-2n(C)n1` gave a GTP binding, percent of control in experiment [1] of 98.5%.

On to `CN(C)c1ccc(/C=C/C=C2/C(=O)NC(=O)N(c3ccccc3)C2=O)cc1`, for which, in experiment [1], the GTP binding, percent of control was 81.4%.

In the case of `Cc1ccc(-n2c(O)c(/C=N/c3ncc(Br)cc3Br)c(=O)[nH]c2=O)cc1`, in experiment [1], the GTP binding, percent of control is 116%.

Consider `Cc1sc(-n2c(C)cc(C=C3C(=O)NC(=O)NC3=O)c2C)c(C#N)c1C`, for which the GTP binding, percent of control in experiment [1] worked out at 68.9%.

With `C[C@]12CC[C@@H](O)C[C@@H]1CC[C@@H]1[C@@H]2CC[C@]2(C)[C@@H](O)CC[C@@H]12`, in [2], the percent of DMSO control GFP was 95.4% (inactive). Moreover, the GFP response vs DMSO in experiment [3] was 107% (inactive); in experiment [5], 150% (active). The percent response of DMSO control in [4] is 83% (inactive). Further, the GFP response, % of DMSO in experiment [6] was 106% (inactive). In [7], this molecule displayed a double positive events of 58.5%. Besides, the vesicle binding response in experiment [7] was 122% (inactive). The inhibition is -7.79% (inactive) in experiment [8]; -7.18% (inactive) in experiment [12]; 1.2% (inactive) in [15]; 0.9% (inactive) in experiment [16]; 3.5% (inactive) in [17]; 7% (inactive) in experiment [19]. Moreover, in experiment [9], the superoxide response (% of plate) was 98% (inactive). Further, the aptamer binding inhibition in [10] is 3% (inactive). The response was 0.4% (inactive) in experiment [11] and 2.4% (inactive) in experiment [13]. In addition, the binding (% of control) in experiment [14] was 103% (inactive). The efflux inhibition (fraction of control) in experiment [18] was 0.08 (inactive). The differentiation response in experiment [20] was -13.3% (inactive).

The values above are taken from PubChem BioAssay.
